Test systems include NCI-H23 lung; NCI-H226 lung; NCI-H322M lung; HOP-62 NSCLC; HOP-92 NSCLC; NCI-H522 lung; A549/ATCC NSCLC; 786-0 renal; COLO 205 colon.
Holding throughout (experiment): NCI-60 one-dose screen, 48 h (100 = growth as untreated, 0 = no growth, -100 = all killed)
What all share (settings): 10 µM unless noted

Structures are written as SMILES. Compounds without any hit were thinned out: in the full panel of roughly 83,000, 20% have a hit.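 In brief: 96-well plates, 48 h treatment, single concentration, percent growth endpoint.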 Unmarked numbers belong to inactive results. Calls of active or inactive are those of the source. How the source made its calls: active means growth percent below 10; inactive means the rest.

On to `Cc1cc(N2CCCCC2)nc(N(CCNc2ccnc3cc(Cl)ccc23)Cc2ccccn2)n1`, for which the growth in the test on NCI-H23 lung is 53.7%; with NCI-H226 lung, 63.5%; with NCI-H322M lung, 68.8%; in the test on HOP-62 NSCLC, 55.6%; with HOP-92 NSCLC it was 30.6%; in the test on NCI-H522 lung, 56.3%. Moreover, the growth in the test with A549/ATCC NSCLC was 53.9%; with 786-0 renal it was 45.3%.
Consider `CC(C)n1nc(C#Cc2cccc3cc(-c4cccc(C(F)(F)F)c4)ncc23)c2c(N)ncnc21`, for which the growth in the test with NCI-H23 lung was 78.6%; in the test with NCI-H226 lung it was 48.2%; in the test on NCI-H322M lung, 94.8%; in the test with HOP-62 NSCLC, 59.7%; in the test with HOP-92 NSCLC, 78%; in the test on NCI-H522 lung, 43.7%. The growth in the test on A549/ATCC NSCLC is 44.4%; in the test with 786-0 renal, 89%.
Consider `OC(COc1cccc2ccccc12)CN1CCN(c2ccccc2)CC1` (centres undefined), for which the growth is 87.3% in the test on NCI-H23 lung; 99.1% in the test on NCI-H226 lung; 99.7% in the test with NCI-H322M lung; 90.4% in the test with HOP-62 NSCLC; 77.6% with HOP-92 NSCLC; 101% in the test with NCI-H522 lung. In addition, the growth is 102% with A549/ATCC NSCLC and 94.2% in the test on 786-0 renal.
With `N=C(N)c1ccc(-c2ccc(-c3ccc(Cl)cc3Cl)o2)nc1`, the growth in the test on NCI-H23 lung is 78%; with NCI-H226 lung, 96.9%; with NCI-H322M lung it was 30.7%; in the test on HOP-62 NSCLC, 29.1%; in the test on HOP-92 NSCLC, 77.4%; in the test with NCI-H522 lung, 30%. In the test with 786-0 renal, the growth is -22% (active).
Turning to `N=C(N)c1ccc(-c2ccc(-c3ccc(Cl)c(Cl)c3)o2)nc1`, the growth was 65.5% with NCI-H23 lung; 109% in the test with NCI-H226 lung; 42.4% with NCI-H322M lung; 5.09% (active) in the test with HOP-62 NSCLC; 84.6% with HOP-92 NSCLC; 78.2% with NCI-H522 lung. For the same compound, the growth with A549/ATCC NSCLC was -35.2% (active); in the test with 786-0 renal, -74.9% (active).
Regarding `COc1ccc(-c2c(N)n[nH]c2-c2ccccc2O)cc1OC`, the growth in the test with NCI-H23 lung was 93.1%; in the test on NCI-H226 lung it was 99.6%; in the test with NCI-H322M lung it was 102%; with HOP-62 NSCLC, 88.9%; in the test with HOP-92 NSCLC it was 74%; in the test with NCI-H522 lung, 85%. Also, the growth in the test with A549/ATCC NSCLC is 95.2%; in the test on 786-0 renal, 97.2%; with COLO 205 colon it was 98.1%.
Consider `CCCCOC(=O)c1ccc(NC(=O)C(C)N2CCOCC2)cc1` (centres undefined), for which the growth in the test on NCI-H23 lung was 98.5%; in the test on NCI-H226 lung, 84.3%; in the test on NCI-H322M lung, 95.7%; in the test on HOP-62 NSCLC, 99.5%; with HOP-92 NSCLC it was 76.7%; in the test with NCI-H522 lung it was 67.9%. In addition, the growth with A549/ATCC NSCLC was 97.3%; in the test with 786-0 renal, 99.1%.
With `CN(CCCCCCCCNc1ccnc2ccccc12)Cc1ccc(-c2ccc(-c3ccc(C#N)cc3)s2)cc1`, the growth with NCI-H23 lung is 21.1%; in the test on NCI-H226 lung, -66.9% (active); in the test with NCI-H322M lung it was -66% (active); in the test on HOP-62 NSCLC it was -11.2% (active); with HOP-92 NSCLC, 44.8%; in the test on NCI-H522 lung, -62.9% (active). The growth is -60.7% (active) in the test with A549/ATCC NSCLC and -89.8% (active) in the test on 786-0 renal.
With `Cc1nc(Nc2ccc(NC(=S)Nc3ccccc3)cc2)nc2nc(Nc3cccc(Cl)c3)[nH]c(=O)c12`, the growth in the test with NCI-H23 lung is 92.4%; in the test on NCI-H226 lung, 99.2%; in the test with NCI-H322M lung it was 183%; in the test on HOP-62 NSCLC it was 91.7%; in the test with HOP-92 NSCLC it was 60.4%; with NCI-H522 lung it was 34.4%. Also, the growth in the test on A549/ATCC NSCLC was 86.1%; with 786-0 renal it was 98.7%; in the test on COLO 205 colon it was 122%.
For `NS(=O)(=O)Oc1ccc(-c2sc3cc(O)ccc3c2C(=O)c2ccc(OCCN3CCCCC3)cc2)cc1`, the growth is 88% in the test with NCI-H23 lung; 79% in the test on NCI-H226 lung; 90.6% in the test on NCI-H322M lung; 67% in the test with HOP-62 NSCLC; 60.4% in the test with HOP-92 NSCLC; 65.8% in the test with NCI-H522 lung. Further, the growth is 33.4% in the test with A549/ATCC NSCLC and 71.6% in the test on 786-0 renal.
Consider `NC(=S)N/N=C/C(=O)O`, for which the growth in the test on NCI-H23 lung is 99.3%; in the test on NCI-H226 lung, 96.2%; in the test with NCI-H322M lung, 77.5%; in the test on HOP-62 NSCLC it was 85.9%; in the test on NCI-H522 lung, 96.8%; in the test on A549/ATCC NSCLC, 92.2%. Moreover, the growth with 786-0 renal was 104%.
Regarding `O=C(NCOC(O)C(Cl)(Cl)Cl)NCOC(O)C(Cl)(Cl)Cl` (centres undefined), the growth in the test with NCI-H23 lung was 102%; with NCI-H226 lung, 95.7%; in the test with NCI-H322M lung, 91.7%; in the test with HOP-62 NSCLC, 91.6%; in the test on NCI-H522 lung it was 82.8%; in the test with A549/ATCC NSCLC, 97.5%. Moreover, the growth in the test on 786-0 renal is 99.2%.
Consider `CCCCNCC(=O)Nc1ccc(C(=O)OCC)cc1`, for which the growth in the test on NCI-H23 lung was 105%; with NCI-H226 lung, 89.8%; in the test on NCI-H322M lung, 105%; with HOP-62 NSCLC it was 98.7%; in the test on HOP-92 NSCLC, 79.6%; in the test on A549/ATCC NSCLC, 95.3%. Also, in the test on 786-0 renal, the growth is 99.6%.
As for `CCCCCOC(=O)c1cccc(NC(=O)CN(CC)CC)c1`, the growth with NCI-H23 lung is 102%; with NCI-H226 lung, 96.7%; with NCI-H322M lung, 97.6%; in the test on HOP-62 NSCLC, 86.8%; in the test on HOP-92 NSCLC it was 75.6%; in the test with NCI-H522 lung, 62%. Besides, the growth with A549/ATCC NSCLC is 95.7%; with 786-0 renal, 81.2%.
Regarding `O=C(CCc1nc(-c2cccc(Cl)c2)no1)Nc1ccccn1`, the growth in the test on NCI-H23 lung is 89.2%; in the test on NCI-H226 lung, 89.8%; in the test with NCI-H322M lung, 108%; with HOP-62 NSCLC, 124%; with HOP-92 NSCLC, 82.3%; in the test with NCI-H522 lung, 84.5%. For the same compound, the growth was 111% in the test with A549/ATCC NSCLC, 96.3% in the test on 786-0 renal and 117% in the test on COLO 205 colon.

Values taken from PubChem BioAssay (NCI).
